# The sample as a whole holds a higher share of hits than the screen did.
# UDG counter – UDG inhibition counter-screen; FRET deamination/UDG coupled assay, UDG read, 4 h; Potency, µM (titrated, usually from 115 µM), usual class: inhibitors; actives 0.14% (n = 91,000); also: nearly all actives have a fitted effect of over 65% in size
# AID inh – inhibitors of human activation induced cytidine deaminase. AID deamination FRET fluorescence, UDG-coupled, 4 h. Potency, µM (highest dose often 115 µM), usual class: inhibitors. actives 0.32% (n = 91,000); also: nearly all actives have a fitted effect of over 25% in size
# Target sequence (Q9GZX7 whole entry, looked up): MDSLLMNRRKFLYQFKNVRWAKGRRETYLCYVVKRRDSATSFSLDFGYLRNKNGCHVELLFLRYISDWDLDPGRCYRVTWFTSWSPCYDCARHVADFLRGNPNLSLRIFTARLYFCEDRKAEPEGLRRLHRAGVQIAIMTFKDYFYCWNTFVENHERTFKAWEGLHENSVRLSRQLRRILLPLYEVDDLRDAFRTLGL
# GPR32 ag – GPR32 (DRV1) agonism, beta-arrestin recruitment; actives 2.5% (n = 48,000); activation, % at 76.9 µM; AID 1346428; CHO-K1 GPR32 beta-arrestin PathHunter luminescence, 90 min; zero percent set by DMSO-only wells; O75388;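 active = activation of at least 60% and not above a set upper limit, about 1 call in 100 departs from these limits; inconclusive = activation of 40% to 60%, or above that upper limit; inactive = activation under 40%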
# Target sequence (O75388 whole entry, looked up): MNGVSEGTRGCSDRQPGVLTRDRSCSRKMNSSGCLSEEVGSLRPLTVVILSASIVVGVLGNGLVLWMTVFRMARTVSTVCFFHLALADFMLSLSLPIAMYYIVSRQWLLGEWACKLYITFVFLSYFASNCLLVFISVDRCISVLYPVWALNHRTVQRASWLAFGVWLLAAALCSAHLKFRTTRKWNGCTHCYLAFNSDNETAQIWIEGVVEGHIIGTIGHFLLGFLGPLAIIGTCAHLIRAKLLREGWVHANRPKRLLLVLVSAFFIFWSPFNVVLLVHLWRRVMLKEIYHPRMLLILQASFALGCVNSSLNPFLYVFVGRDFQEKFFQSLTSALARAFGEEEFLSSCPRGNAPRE
#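 CHO-K1 cells stably expressing ProLink-tagged GPR32 and Enzyme Activator-tagged beta-arrestin were seeded at 2,500 cells/well overnight, exposed to compounds for 90 min at 37 °C, then read by beta-Gal complementation chemiluminescence after 1 h detection reagent.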
# Hits are given with their value; . = inactive; ? = inconclusive; / = no result shown. Unless noted, calls follow the shape of the dose curve; as a rule, active = well fitted curve in the direction sought with a large enough effect; inconclusive = small, poorly fitted or top-dose-only effect, or another doubt; inactive = no such curve, though single readings can be large; an effect the other way counts as inactive or inconclusive.
SMILES,UDG counter,AID inh,GPR32 ag
CCOc1ccc(CNCc2c(C(=O)O)c(C)n(Cc3ccc(C)cc3)c2C)cc1,.,.,.
CN1C(=O)S/C(=C\C(=O)O)C1=O,.,.,/
Cc1ccc(CNC(=O)CN(c2ccc(C(C)C)cc2)S(=O)(=O)c2c(C)n[nH]c2C)cc1,.,.,83.3
CCOc1ccc(-n2c(SCC(=O)N3CCCC3)nc3c([nH]c4ccccc43)c2=O)cc1,.,?,77.3
COc1ccc(N2CC(C(=O)O)CC2=O)cc1OC (configuration not stated),.,.,/
O=C(O)c1cccc(/C=N/O)c1O,.,.,/
C#CCNC(=O)CN(C)Cc1ccc(C(F)(F)F)cc1,.,.,/
Cc1ccc(S(=O)(=O)Nc2ccc3nc(-c4ccc(F)cc4)oc3c2)cc1,.,.,66
COc1ccc(CCN2CCC(CNC(=O)c3cnn(-c4ccccc4)c3C3CCN(C(=O)OC(C)(C)C)CC3)CC2)cc1,.,?,.
Cc1ccc(F)c(NC(=O)Nc2ccc3snnc3c2)c1,.,.,68.1
CC(=O)c1ccc(C(=O)N(C)Cc2ccc(F)cc2)s1,.,.,/
Cc1nc2c(C(=O)NCc3ccccc3)cnn2c(C)c1Cc1ccc(F)cc1,.,?,.
Cc1cccc(NC(=O)COc2ccc3c(C)cc(=O)oc3c2)c1C,.,.,/
CCOC(=O)c1cccc(NC(=O)c2oc3c(c2C)-c2nn(CC)cc2CC3)c1,?,40µM,.
CCC1CCc2nc3sc(C(=O)Nc4ccc(F)c(F)c4)c(N)c3cc2C1 (configuration not stated),.,.,.
Cc1ccc(C)c2sc(N3CCN(C(=O)c4ccco4)CC3)nc12,?,.,87.8
CNC(=O)NC(=O)Cn1nnc(-c2ccc(F)c(C)c2)n1,.,.,/
Oc1c(C(c2ccc(Cl)cc2Cl)N2CCN(Cc3ccccc3)CC2)sc2nc(-c3ccco3)nn12 (configuration not stated),.,.,.
COc1cc2c(=O)c(C(=O)c3ccc(C)c(C)c3)cn(Cc3ccccc3)c2cc1OC,.,?,.
CN(C)c1ccc(CNS(=O)(=O)c2ccc3[nH]c4c(c3c2)CCCCC4)cc1,.,.,.
CCOc1cc(CNCC(C)O)ccc1OCc1ccc(C)cc1 (configuration not stated),.,.,/
Cc1ccc(CC(=O)Nc2ccc(N(C)C)cc2)cc1,.,.,/
COc1cc(C2CC(=O)Nc3n[nH]c(Nc4ccccc4)c32)cc(OC)c1OC (configuration not stated),.,.,/
Fc1cccc(Cl)c1CSc1nc2ncccc2o1,.,.,/
CCOc1ccccc1CNC(=O)Cn1nc(N2CCN(c3ccccc3)CC2)ccc1=O,.,.,61
SMILES,UDG counter,AID inh,GPR32 ag
O=C(c1ccc2c(Cl)c3c(nc2c1)CCCC3)N1CCN(c2cccc(Cl)c2)CC1,.,14µM,.
Cn1nc(C(=O)N2CCC(n3c(=O)[nH]c4ccccc43)CC2)c2ccccc2c1=O,.,.,/
COc1cc(CN2CCc3nc(Nc4ccc5c(c4)OCCO5)ncc3C2)cc(OC)c1OC,?,.,97
O=C(Nc1cccc(OC2CCCC2)c1)c1ccncc1,.,.,/
COc1ccc(NC(=O)c2ccccc2NC(=O)CSc2ncnc3ccccc23)cc1,.,.,/
CCOc1ccc(NS(=O)(=O)c2ccc3[nH]c4c(c3c2)CCCCC4)cc1,.,.,66
Cn1nc(C(=O)NCCc2ccccc2)c2ccccc2c1=O,.,.,/
C=CCN1C(=O)COc2ccc(NC(=O)c3cc(=O)c4ccc(C)c(C)c4o3)cc21,.,.,/
Cc1ccc(NC(=O)COc2ccc(-c3nn(C)c(=O)c4ccccc34)cc2)cc1,.,?,.
Oc1c(C(c2ccccc2Cl)N2CCN(Cc3ccccc3)CC2)sc2nc(-c3ccco3)nn12 (configuration not stated),.,.,94
c1ccc2c(CSC3=NCCCN3)cccc2c1,.,.,/
O=S(Cc1ccccc1)Cc1cccc(C(F)(F)F)c1 (configuration not stated),.,.,/
CCC(C)NC(=O)c1sc2nc(C)c(C(=O)Nc3ccc(Cl)cc3)c(-c3ccc(Br)cc3)c2c1N (configuration not stated),.,.,.
CCc1cccc2sc(N3CCN(C(=O)C4CC4)CC3)nc12,.,.,.
CC(C)(C)c1ccc(/C=C/C(=O)Nc2ccc(S(N)(=O)=O)cc2)cc1,.,.,94
Cc1cc(N2CCN(C)CC2)nc2ccc(NC(=O)Nc3ccc(F)cc3)cc12,.,.,.
COc1ccccc1C(=O)Nc1ccc(C(=O)OCc2cc(=O)n3nc(C4CC4)sc3n2)cc1,.,.,.
COC1=C(OC)C(=O)c2ccccc2C1=O,.,45µM,.
Cc1ccccc1N1CC(c2nc3ccccc3n2Cc2ccc(Br)cc2)CC1=O (configuration not stated),?,?,91.7
O=C(CSc1nnc(N2CCOCC2)n1-c1cccc(F)c1)Nc1ccc2c(c1)CCC2,.,.,/
CCOc1ccc(NS(=O)(=O)c2ccc3nc(-c4ccccc4)[nH]c3c2)cc1,.,.,?
NNc1nncc2ccccc12,35.5µM,44.7µM,.
O=C(c1ccsc1)N(CC1CCOC1)C1CC1 (configuration not stated),.,.,/
O=C(Nc1ccc(Cl)c(C(F)(F)F)c1)C1CCN(S(=O)(=O)c2cccc3nonc23)CC1,.,.,79.0
Cc1ccc2[nH]c(CSc3nnc(NC(=O)COc4ccc(F)cc4)s3)cc(=O)c2c1,.,.,.
SMILES,UDG counter,AID inh,GPR32 ag
Cc1cc(C)cc(NC(=O)Cn2c(=O)n(CC(=O)NCCc3ccccc3)c(=O)c3ccccc32)c1,.,.,.
CC(Sc1ccc(Cl)cc1)C(=O)Nc1ccc(C(C)C)cc1 (configuration not stated),.,.,/
Cc1c2cnn(-c3ccccc3)c(=O)c2c(C)n1CC(=O)N1CCN(c2ccc(F)cc2)CC1,.,.,.
COc1cccc(CN2CCc3nc(Nc4ccc5c(c4)OCCO5)ncc3C2)c1OC,?,?,86
COc1ccccc1S(=O)(=O)Cc1ccc(C(=O)NCc2ccc(Cl)cc2)o1,.,.,97.6
Cc1ccc(NC(=O)/C(C#N)=C\c2ccc(Cl)cc2Cl)cc1C,.,.,.
COc1ccc(NCc2cccn2-c2nnc(N3CCOCC3)s2)cc1OC,.,.,.
CCc1nonc1NC(=O)c1oc2ccccc2c1C,.,.,65.5
COC(=O)c1ccc(NC(=O)CN(Cc2ccccc2)S(=O)(=O)c2ccc(C)cc2)cc1,.,.,.
COc1ccc(NC(=O)c2nnn(CC(=O)Nc3ccc(C)c(C)c3)c2N)cc1OC,.,.,91.0
CCOc1ccc(-n2c(SCC(=O)N3CCCCCC3)nc3c([nH]c4ccccc43)c2=O)cc1,.,.,.
CC(=O)N1CCc2c(sc3nc(SCC(C)C)n(-c4ccc(C)c(Cl)c4)c(=O)c23)C1,79µM,25µM,.
COc1ccc(NC(=O)c2sc3nc4c(cc3c2N)CN(Cc2ccccc2)CC4)cc1,.,.,.
COc1ccc(-c2nc(SCC(=O)c3ccc(Br)cc3)n[nH]2)cc1,.,.,113.9
